# Values joined by “and” are separate entries in the source; they are usually repeats but may differ in a detail not shown here. Identical values can stand only once. Results filed as inconclusive are left out. Values without a mark were called inactive. Active and inactive are the calls of the source. Unless noted, calls follow the shape of the dose curve; as a rule, active = well fitted curve in the direction sought with a large enough effect; inconclusive = small, poorly fitted or top-dose-only effect, or another doubt; inactive = no such curve, though single readings can be large; an effect the other way counts as inactive or inconclusive.
# Tests used:
# [1] = qHTS Assay for Identification of Small Molecule Agonists for Hypoxia Response Element Signaling Pathway (AID 914; active = well fitted activation curve with a large enough effect in the signal ratio, with a control signal flat, not every such curve was filed as active; the % refers to the signal ratio; also: potency is read from the fitted curve at half-maximal effect; as to activation: % of control where 0% means no effect); settings: ME-180 (cervical carcinoma) HRE-bla reporter, beta-lactamase ratio, CoCl2, 17 h; activation: hits give high values
# Procedure, shortened: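 Reporter activity (beta-lactamase, CCF4 460nm/530nm ratio) in HRE-bla ME-180 cells is recorded after 17 h compound exposure with EC50 CoCl2 at 37 degrees Celsius. AC50 values come from titration data.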
# [2] = target: Cytochrome P450 2C9 (Homo sapiens) (UniProt P11712); test: qHTS Assay for Inhibitors and Substrates of Cytochrome P450 2C9 (AID 883); also: nearly all actives have a fitted effect of over 60% in size; also: potency is read from the fitted curve at half-maximal effect
# Cytochrome P450 2C9 (Homo sapiens), sequence (P11712 whole entry, looked up): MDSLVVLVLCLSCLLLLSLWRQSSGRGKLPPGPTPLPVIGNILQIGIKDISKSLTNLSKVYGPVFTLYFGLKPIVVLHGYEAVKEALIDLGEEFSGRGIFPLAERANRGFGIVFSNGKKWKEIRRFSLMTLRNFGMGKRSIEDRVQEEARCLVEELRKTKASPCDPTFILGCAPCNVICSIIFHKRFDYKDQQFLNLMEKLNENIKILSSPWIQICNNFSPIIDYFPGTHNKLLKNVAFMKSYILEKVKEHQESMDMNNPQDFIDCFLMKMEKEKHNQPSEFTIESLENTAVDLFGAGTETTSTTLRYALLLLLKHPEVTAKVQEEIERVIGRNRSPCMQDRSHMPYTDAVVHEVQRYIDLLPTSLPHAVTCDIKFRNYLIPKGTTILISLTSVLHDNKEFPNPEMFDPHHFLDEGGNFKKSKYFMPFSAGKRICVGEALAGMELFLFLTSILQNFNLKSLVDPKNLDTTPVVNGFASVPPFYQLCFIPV
# Procedure, shortened: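 Turnover of Luciferin-H (100uM, KM) by 10nM human CYP2C9 was measured over 60 min at 37C with NADPH regeneration; inhibitors and some substrates reduce luminescence. Data normalized to sulphaphenazole 57uM.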
# [3] = target: Estrogen receptor (Homo sapiens) (UniProt P03372); test: qHTS assay for small molecule antagonists of estrogen receptor alpha signaling (AID 588513; active = well fitted curve in the direction sought with a large enough effect in the signal ratio, with a control signal flat, not every such curve was filed as active; the % refers to the signal ratio; also: % is scaled to controls: 0 for no effect and ±100 for the full control effect)
# Estrogen receptor (Homo sapiens), sequence (P03372 whole entry, looked up): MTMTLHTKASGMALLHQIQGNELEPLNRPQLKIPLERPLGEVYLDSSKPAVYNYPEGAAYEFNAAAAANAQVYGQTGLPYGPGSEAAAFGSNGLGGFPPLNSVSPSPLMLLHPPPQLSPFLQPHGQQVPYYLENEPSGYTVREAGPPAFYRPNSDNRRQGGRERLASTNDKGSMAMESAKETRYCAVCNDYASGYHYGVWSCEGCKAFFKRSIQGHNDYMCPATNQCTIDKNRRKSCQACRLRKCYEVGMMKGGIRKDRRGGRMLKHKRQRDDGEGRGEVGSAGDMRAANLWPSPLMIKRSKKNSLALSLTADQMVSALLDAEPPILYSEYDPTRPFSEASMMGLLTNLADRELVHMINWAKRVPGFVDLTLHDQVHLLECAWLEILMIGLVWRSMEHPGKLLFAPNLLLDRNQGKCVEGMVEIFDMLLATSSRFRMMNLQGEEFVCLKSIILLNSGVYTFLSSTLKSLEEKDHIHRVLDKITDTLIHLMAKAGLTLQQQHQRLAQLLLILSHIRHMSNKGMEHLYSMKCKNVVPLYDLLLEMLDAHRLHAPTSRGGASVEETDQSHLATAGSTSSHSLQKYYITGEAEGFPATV
# Procedure, shortened: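 ER-alpha-UAS-bla GripTite HEK 293 cells in 2% charcoal/dextran-treated FBS medium; compounds titrated (1:2, duplicate), then stimulated with 0.5 nM 17-beta-estradiol for 18 h at 37C. CCF4 beta-lactamase fluorescence; Hill-fit IC50 and efficacy.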
# [4] = target: Estrogen receptor (Homo sapiens) (UniProt P03372); test: qHTS assay for small molecule agonists of estrogen receptor alpha signaling (AID 588514; calls by dose curve;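 also: 0% = vehicle only and 100% = reference agonist; nearly all actives have a fitted effect of over 70% in size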)
# Procedure, shortened: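 Cells were plated at 5000/well, incubated 4 hrs at 37 C, dosed with compound titration series, incubated 18 hrs at 37 C, loaded with CCF4 dye for 2 hrs at RT, then fluorescence was read.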
# [5] = target: Androgen receptor (Homo sapiens) (UniProt P10275); test: qHTS assay for small molecule agonists of androgen receptor signaling (AID 588515; active = well fitted curve in the direction sought with a large enough effect in the signal ratio, with a control signal flat; the % refers to the signal ratio; also: % is scaled to controls: 0 for no effect and ±100 for the full control effect); settings: AR-UAS-bla HEK293, beta-lactamase ratio, agonist 16 h; hits give high values
# Androgen receptor (Homo sapiens), sequence (P10275 whole entry, looked up): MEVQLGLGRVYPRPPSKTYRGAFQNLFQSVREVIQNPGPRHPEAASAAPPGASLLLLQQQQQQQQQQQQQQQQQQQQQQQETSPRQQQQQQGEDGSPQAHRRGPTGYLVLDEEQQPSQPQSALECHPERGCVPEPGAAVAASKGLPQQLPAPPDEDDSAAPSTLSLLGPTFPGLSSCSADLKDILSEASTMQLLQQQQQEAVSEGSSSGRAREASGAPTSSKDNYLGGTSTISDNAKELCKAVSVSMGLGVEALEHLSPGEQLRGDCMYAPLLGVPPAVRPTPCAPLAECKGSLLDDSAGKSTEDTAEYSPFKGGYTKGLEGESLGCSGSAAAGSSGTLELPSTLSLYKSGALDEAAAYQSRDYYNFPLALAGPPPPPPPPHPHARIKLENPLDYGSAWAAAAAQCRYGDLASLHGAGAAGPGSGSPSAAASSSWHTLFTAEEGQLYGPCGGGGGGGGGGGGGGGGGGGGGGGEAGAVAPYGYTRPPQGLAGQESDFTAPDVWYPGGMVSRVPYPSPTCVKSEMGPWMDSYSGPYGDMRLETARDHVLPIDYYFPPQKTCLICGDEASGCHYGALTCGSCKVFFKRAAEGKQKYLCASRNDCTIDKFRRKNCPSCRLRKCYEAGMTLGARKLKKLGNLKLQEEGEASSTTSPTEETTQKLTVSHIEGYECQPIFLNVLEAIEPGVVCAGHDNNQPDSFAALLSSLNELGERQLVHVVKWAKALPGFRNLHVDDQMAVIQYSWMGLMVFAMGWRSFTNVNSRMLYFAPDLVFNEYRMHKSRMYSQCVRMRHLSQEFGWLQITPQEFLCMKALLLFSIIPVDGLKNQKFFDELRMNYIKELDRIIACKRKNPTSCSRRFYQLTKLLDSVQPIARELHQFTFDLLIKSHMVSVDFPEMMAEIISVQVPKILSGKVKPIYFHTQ
# Procedure, shortened: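 EC50 and efficacy came from Hill fits of titrations (up to 92 uM) normalized to 30 nM R1881 as 100% and DMSO as 0%. Compound exposure was 16 h at 37 C on AR-UAS-bla HEK293 cells, with a 405/460/530 nm CCF4 fluorescence read.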
# [6] = target: Androgen receptor (Homo sapiens) (UniProt P10275); test: qHTS assay for small molecule antagonists of androgen receptor signaling (AID 588516; active = well fitted curve in the direction sought with a large enough effect in the signal ratio, with a control signal flat, not every such curve was filed as active; the % refers to the signal ratio; also: % is scaled to controls: 0 for no effect and ±100 for the full control effect)
# Procedure, shortened: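 AR-UAS-bla GripTite HEK 293 cells (2000/well) treated with compound titrations plus 10 nM R1881 for 16 h at 37C. Beta-lactamase read by CCF4 FRET (460/530 nm); IC50 from Hill fits, normalized to R1881 and DMSO control wells.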
# [7] = qHTS assay to identify small molecules that stimulate interleukin-8 (IL-8) secretion (AID 651758; active = well fitted activation curve with a large enough effect in the signal ratio; the % refers to the signal ratio; also: 0% is about no effect)
# Procedure, shortened: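 Secreted IL-8 measured by TR-FRET sandwich (cryptate and XL665 antibodies) from THP-1 cells exposed to compound overnight (16 hrs, 37 C).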
# [8] = target: Bile acid receptor (Homo sapiens) (UniProt Q96RI1); test: qHTS assay for small molecule antagonists of farnesoid X receptor signaling (AID 588526; calls by dose curve; also: % is scaled to controls: 0 for no effect and ±100 for the full control effect)
# Bile acid receptor (Homo sapiens), sequence (Q96RI1 whole entry, looked up): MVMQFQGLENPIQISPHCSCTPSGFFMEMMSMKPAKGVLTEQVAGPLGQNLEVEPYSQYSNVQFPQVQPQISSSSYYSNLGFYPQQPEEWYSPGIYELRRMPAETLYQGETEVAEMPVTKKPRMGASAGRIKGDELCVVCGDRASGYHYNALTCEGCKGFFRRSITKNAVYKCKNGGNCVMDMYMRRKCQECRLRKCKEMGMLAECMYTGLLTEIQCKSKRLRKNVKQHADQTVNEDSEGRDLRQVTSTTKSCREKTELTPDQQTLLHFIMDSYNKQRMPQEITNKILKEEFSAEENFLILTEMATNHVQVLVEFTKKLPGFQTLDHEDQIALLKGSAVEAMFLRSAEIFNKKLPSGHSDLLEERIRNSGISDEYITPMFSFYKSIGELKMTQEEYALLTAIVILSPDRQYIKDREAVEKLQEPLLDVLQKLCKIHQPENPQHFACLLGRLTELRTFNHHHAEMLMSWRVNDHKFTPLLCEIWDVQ
# Procedure, shortened: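 Beta-lactamase reporter antagonist mode: HEK293T FXR-UAS-bla cells, titrated compound, CDCA stimulation, 16 h 37 C, CCF4 dye 2 h RT. Data normalized to CDCA 50 uM and DMSO; Hill-fit IC50.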
# [9] = target: Peroxisome proliferator-activated receptor gamma (Homo sapiens) (UniProt P37231); test: qHTS assay for small molecule antagonists of peroxisome proliferator-activated receptor gamma signaling (AID 588537; active = well fitted inhibition curve with a large enough effect in the signal ratio, with a control signal flat, not every such curve was filed as active; the % refers to the signal ratio;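 also: reporter cells co-stimulated with 50 nM rosiglitazone agonist during compound treatment; % of control where 0% means no effect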)
# Peroxisome proliferator-activated receptor gamma (Homo sapiens), sequence (P37231 whole entry, looked up): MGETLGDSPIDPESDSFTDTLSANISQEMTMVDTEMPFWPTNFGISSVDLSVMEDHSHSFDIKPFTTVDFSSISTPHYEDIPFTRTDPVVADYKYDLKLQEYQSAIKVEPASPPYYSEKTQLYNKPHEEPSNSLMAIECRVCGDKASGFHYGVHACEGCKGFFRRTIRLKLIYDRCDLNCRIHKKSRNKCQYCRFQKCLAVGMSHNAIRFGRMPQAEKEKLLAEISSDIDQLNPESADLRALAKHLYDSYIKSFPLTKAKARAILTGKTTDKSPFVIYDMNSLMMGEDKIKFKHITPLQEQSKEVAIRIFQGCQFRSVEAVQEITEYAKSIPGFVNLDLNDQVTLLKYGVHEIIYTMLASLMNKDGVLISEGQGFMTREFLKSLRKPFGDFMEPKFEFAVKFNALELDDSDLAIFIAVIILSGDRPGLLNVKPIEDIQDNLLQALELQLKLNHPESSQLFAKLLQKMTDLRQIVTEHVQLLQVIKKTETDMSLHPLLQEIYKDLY
# Procedure, shortened: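 Antagonist mode, beta-lactamase reporter in HEK293; charcoal/dextran FBS 1%; 3000 cells/well, 37 C 6-6.5 h; cpd titration + rosiglitazone 50 nM final, 16 h 37 C; CCF4, 2 h RT; 460/530 nm; Hill fit → IC50, efficacy.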
# [10] = qHTS assay for small molecule activators of the p53 signaling pathway (AID 651743; active = well fitted activation curve with a large enough effect in the signal ratio, not every such curve was filed as active; the % refers to the signal ratio; also: % of control where 0% means no effect); settings: HCT-116 p53RE-bla, beta-lactamase FRET ratio, 16 h; hits give high values
# Procedure, shortened: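 Read-out is fluorescence intensity from the LiveBLAzer B/G FRET substrate, added for 2 hours at room temperature after HCT-116 p53RE-bla cells had been incubated with compounds for 16 hours at 37 C.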
# [11] = qHTS profiling for inhibitors of Plasmodium falciparum proliferation (AID 504749);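 also: 0% = DMSO vehicle and full inhibition = artemisinin control; nearly all actives have a fitted effect of over 60% in size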; settings: P. falciparum in erythrocytes, SYBR Green DNA, 72 h; at 12.8 µM (top of the series); parasite line B
# Procedure, shortened: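 Infected RBCs, 0.3% parasitemia/2.5% Hct final; cpd 72 h, 37 C, 5% CO2; lysis buffer with saponin/triton/SYBR Green I, o/n RT dark; FI 485/535; norm. to artemisinin (0.29 uM) and DMSO.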
compound,measurement,setting,value
FC(F)(F)c1ccccc1-c1cncnc1NCCN1CCOCC1,Potency,[1],2510 nM (active)
COc1ccc(-n2c(=O)c(-c3cn(C)c4ccccc34)nc3cnc(N4CCNCC4)nc32)cc1,Potency,[1],3160 nM (active)
COc1cccc(-c2ccc3ncnc(NCCc4c[nH]c5ccc(OC)cc45)c3c2)c1,Potency,[2],398 nM (active)
FC(F)(F)c1ccccc1-c1ccc2ncnc(NCCN3CCOCC3)c2c1,activation,[1],-0.346%
COc1cccc(-c2ccc3ncnc(NCCN4CCOCC4)c3c2)c1,activation,[1],-14.8%
CN(C)C(=O)c1ccc(-c2nc(N(C)C)c3ccccc3n2)cc1,"activity change, negative = inhibition",[2],29.4% [at 2.29 µM]
COS(C)(=O)=O,outcome,[3],inactive
same,outcome,[4],inactive
C=C(C)[C@H]1CC=C(C)C(=O)C1,activation,[5],12.8% and -1.39%
same,outcome,[6],inactive
same,outcome,[7],inactive
CC1=CC(=O)CC(C)(C)C1(O)/C=C/C(C)=C\C(=O)O (stereo not given),outcome,[8],inactive
same,outcome,[9],inactive
same,activation,[10],-1.58%
C=CC(C)(O)CCC=C(C)C (stereo not given),outcome,[8],inactive
same,outcome,[9],inactive
CN(C)CC/C=C1\c2ccccc2CSc2ccccc21,"activity, negative = inhibition",[11],2.26%
C[C@@H]1CCC[C@H](C)N1NC(=O)c1ccc(Cl)c(S(N)(=O)=O)c1,"activity, negative = inhibition",[11],12%
Cc1cccc(CNc2ccnc(-c3ccccc3CN(C)C)n2)c1,"activity change, negative = inhibition",[2],13.9% [at 2.29 µM]
COc1ccccc1CNc1ccnc(-c2ccccc2C(F)(F)F)n1,activation,[1],-5.47%
COCC(=O)N1CCC2(CCN(Cc3ccncc3)CC2)CC1,Potency,[2],398 nM (active)
N#CCCn1c(=O)cnc2cnc(N3CCNCC3)nc21,Potency,[2],inactive
COc1ccc2[nH]cc(CCNc3ncnc4ccc(-c5ccc(C(=O)N(C)C)cc5)cc34)c2c1,Potency,[2],251 nM (active)
N#CCCn1c(=O)c(-c2ccc(Cl)cc2)nc2cnc(Oc3cccc(Cl)c3)nc21,Potency,[2],inactive
COCC(=O)N1CCC2(CC1)CN(Cc1nccs1)C2,Potency,[2],inactive
O=C(Oc1ccccc1)N1CCC2(CC1)CN(c1ccncc1)C2,Potency,[2],3160 nM (active)
COc1ccc2[nH]cc(CCNc3nc(-c4ccoc4)nc4ccccc34)c2c1,activation,[1],-13.1%
c1ccc2c(Nc3ccncc3)nc(-c3ccc4c(c3)OCO4)nc2c1,activation,[1],-1.29%
O=c1cnc2cnc(N3CCOCC3)nc2n1C[C@H]1CCCO1,Potency,[2],inactive
same,activation,[1],9.58%
